# Reference: publication PMC4336329 (PLoS ONE, 2015)
# Screen size: about 310,000 compounds; about 14,000 (4.5%) showed an effect of 50% or more. The effect is printed as a negative number. The list comes from a sample in which strong results are over-represented; it also holds similar structures and randomly drawn compounds.
# Biological target: human ether-à-go-go-related gene (hERG) potassium channel (human, UniProt Q12809)
# Assay: primary screen, population patch clamp on CHO cells stably expressing hERG; higher = less effect of the substance
# 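Also: peak tail current of the secondary pulse compared with the same well before compound.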
# human ether-à-go-go-related gene (hERG) potassium channel, sequence (Q12809 whole entry, looked up): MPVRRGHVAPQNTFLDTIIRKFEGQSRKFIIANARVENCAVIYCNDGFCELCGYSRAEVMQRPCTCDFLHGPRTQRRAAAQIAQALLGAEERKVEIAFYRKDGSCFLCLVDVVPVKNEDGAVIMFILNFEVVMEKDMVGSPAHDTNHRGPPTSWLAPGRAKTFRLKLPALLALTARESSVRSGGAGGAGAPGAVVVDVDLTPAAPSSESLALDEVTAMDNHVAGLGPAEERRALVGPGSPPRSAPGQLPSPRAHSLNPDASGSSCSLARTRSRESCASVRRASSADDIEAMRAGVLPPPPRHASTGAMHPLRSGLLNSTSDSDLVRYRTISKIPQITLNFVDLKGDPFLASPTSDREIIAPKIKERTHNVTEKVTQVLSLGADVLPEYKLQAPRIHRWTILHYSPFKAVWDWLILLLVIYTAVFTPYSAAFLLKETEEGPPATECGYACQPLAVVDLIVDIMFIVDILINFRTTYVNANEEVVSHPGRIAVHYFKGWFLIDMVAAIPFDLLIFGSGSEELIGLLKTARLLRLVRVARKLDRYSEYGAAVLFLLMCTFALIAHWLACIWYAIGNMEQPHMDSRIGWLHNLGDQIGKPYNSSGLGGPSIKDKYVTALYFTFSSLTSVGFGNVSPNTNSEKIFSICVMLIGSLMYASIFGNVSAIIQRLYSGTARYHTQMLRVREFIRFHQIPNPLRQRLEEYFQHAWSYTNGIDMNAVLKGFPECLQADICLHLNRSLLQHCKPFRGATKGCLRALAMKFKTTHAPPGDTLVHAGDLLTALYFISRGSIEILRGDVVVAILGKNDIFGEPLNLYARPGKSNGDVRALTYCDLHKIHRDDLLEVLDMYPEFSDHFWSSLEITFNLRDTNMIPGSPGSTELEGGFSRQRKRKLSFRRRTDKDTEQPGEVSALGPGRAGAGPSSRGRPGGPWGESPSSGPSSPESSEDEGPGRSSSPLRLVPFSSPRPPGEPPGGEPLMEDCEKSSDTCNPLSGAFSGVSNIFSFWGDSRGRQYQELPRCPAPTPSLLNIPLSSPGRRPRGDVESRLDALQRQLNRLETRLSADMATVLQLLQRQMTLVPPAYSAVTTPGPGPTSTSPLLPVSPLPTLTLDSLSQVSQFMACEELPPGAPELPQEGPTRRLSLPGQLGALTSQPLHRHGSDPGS
row,SMILES,"hERG current change (%, negative = inhibition) at 10uM [%]"
1,CCc1noc(C)c1C(=O)Nc1cccc(S(=O)(=O)N2CCCCCC2)c1,-56
2,COc1ccc(CC(=O)Nc2cc(Cl)ccc2N2CCCC2)cc1,15.7
3,CCCCN(Cc1nc2ccccc2c(=O)[nH]1)C(=O)CN1C(=O)NC2(CCCCC2)C1=O,-41.9
4,O=C(Nc1ccccc1)c1c2c(nc3ccccc13)CCCC2,-0.42
5,Cc1cccc(NC(=O)CCN2C(=O)c3cccc([N+](=O)[O-])c3C2=O)c1,10.8
6,Cn1cc(/C(Cc2ccccc2)=N\O)c2ccccc21,4.78
7,O=C(c1cccc(Cl)c1)C1CCCN(Cc2ccon2)C1 (stereo not drawn),-26.3
8,OCC[C@@H]1C[C@@H](O)[C@H](O)[C@@]2(Cc3ccccc3CCO2)O1,11
9,CCOc1ccc(CN(C)C(=O)CCNC(=O)c2ccco2)cc1,1.35
10,NC1=NC(=O)/C(=C\c2ccc(-c3ccc(Cl)cc3)o2)S1,9.15
11,CCN(CC)CCn1c2ccccc2c2cnc(N=CN(C)C)c(C#N)c21,-31.8
12,Cc1cc(Cl)c(S(=O)(=O)NCc2ccncc2)cc1OCC(N)=O,1.62
13,O=C(Cc1ccccc1)N/N=C/c1ccc(S(=O)(=O)[O-])o1,26.2
14,O=C(NCCOc1ccc(Cl)cc1)c1cccc(S(=O)(=O)N2CCCC2)c1,-51.8
15,CN(CC(=O)Nc1ccc(C#N)cc1)Cc1ccc(Cl)c(Cl)c1,-60.8
16,CCSc1ccc2c(c1)N(CCCN1CCN(C)CC1)c1ccccc1S2.O=C(O)CC(O)C(=O)O,-54.2
17,Cc1ccnc2nc(C(=O)OCC(=O)NC3CCCC(C)C3C)nn12 (stereo not drawn),-10.4
18,CCc1nnc(NC(=O)CCN2C(=O)/C(=C/c3cc(OC)c(OC)c(OC)c3)SC2=S)s1,8.4
19,Cc1cccc(Cn2c(N3CCN(C)CC3)nc3c2c(=O)n(C)c(=O)n3C)c1,-49
20,COc1ccc(C(c2nnnn2C(C)(C)C)N2CCN(C(=O)c3ccco3)CC2)cc1 (stereo not drawn),-37.4
21,Cc1ccc(NC(=O)CCNC(=O)c2ccc([N+](=O)[O-])cc2)cc1S(=O)(=O)N(C)C,-66.9

row,SMILES,"hERG current change (%, negative = inhibition) at 10uM [%]"
1,OCCN=C1CCCc2c1[nH]c1ccc(Cl)cc21,-18
2,COc1ccc(OCc2cc(C(=O)N3CCN(C4CCCC4)CC3)no2)c(Cl)c1,-29.6
3,Cc1ccc(OCC(O)CN2CCN(CCO)CC2)c(C)c1.Cl (stereo not drawn),4.18
4,CCN1CCN(Cc2cc(Br)cc(Br)c2O)CC1,-50.6
5,CCOC(=O)C1(CCc2ccccc2)CCN(C(=O)c2cccc(C)n2)CC1,-11.4
6,COc1ccc(-c2cc3c(=O)n(CC(=O)NCCCN4CCC(N5CCCCC5)CC4)ncn3n2)cc1,21.5
7,O=C(Nc1cccc(S(=O)(=O)N2CCOCC2)c1)c1cc([N+](=O)[O-])ccc1N1CCOCC1,-15.2
8,Cc1ccc(OCCN2CCN(c3nc(NCc4ccco4)c4ccccc4n3)CC2)cc1,-62.6
9,CCN1CCC(NC(=O)Nc2cc(Cl)ccc2OC)CC1,-2.83
10,O=C(CSc1nncn1-c1ccccc1)N1CCCC1,2.66
11,Cc1ccc(NC(=O)C2(N3CCC3=O)CCCCC2)cc1,6.92
12,COc1ccc(NC(=S)N(CCC(C)C)C2CCN(C(C)C)CC2)cc1Cl,-68.1
13,Cc1ccc(-c2nnc3ccc(SCC(=O)N4CCCc5ccccc54)nn23)cc1,-12.5
14,CC1CCN(S(=O)(=O)c2ccc3ncn(CC(=O)N(C)C4CCCCC4)c(=O)c3c2)CC1,-22.2
15,COc1cc(CCC(=O)Nc2cc(Cl)ccc2N2CCN(C)CC2)cc(OC)c1OC,-10.2
16,CCCc1cc(=O)[nH]c(SC/C=C/c2ccccc2)n1,9.33
17,COc1ccc(C(=O)NC2CCCCCCC2)cc1OC,1.54
18,O=C(c1ccccn1)C1CCCN(Cc2cn[nH]c2-c2cc3ccccc3o2)C1 (stereo not drawn),-70
19,O=C(O)c1ccc(/C=N/N2CCN(c3ccccc3)CC2)cc1,7.59
20,CC(=O)NCc1ccc(C(=O)CCl)s1,-7.15
21,Cc1ccc(C(=O)N2CCN(c3ccccn3)CC2)cc1[N+](=O)[O-],9.02
